LT uptake inh: blocks cellular internalization of anthrax lethal toxin. Potency, µM (titrated, usually from 40 µM), inactives show at the highest dose activity change, negative = inhibition, hits mostly inhibitors. Cells, anthrax lethal toxin internalization, FRET ratio (460/530). hit rate 0.67% among 70,000; note: % is set by controls: 0 for no effect and ±100 for the full control effect; nearly all actives have a fitted effect of over 50% in size
AmpC nodet inh: inhibitors of E. coli AmpC beta-lactamase without detergent | P00811 | AmpC nitrocefin hydrolysis, absorbance 480 nm, no detergent | Potency, µM (titrated, usually from 28.7 µM), inactives show top-dose activity change, negative = inhibition | hit rate 1.8% among 71,000 | AID 585; note: % of control where 0% means no effect
Target sequence (P00811 whole entry, looked up): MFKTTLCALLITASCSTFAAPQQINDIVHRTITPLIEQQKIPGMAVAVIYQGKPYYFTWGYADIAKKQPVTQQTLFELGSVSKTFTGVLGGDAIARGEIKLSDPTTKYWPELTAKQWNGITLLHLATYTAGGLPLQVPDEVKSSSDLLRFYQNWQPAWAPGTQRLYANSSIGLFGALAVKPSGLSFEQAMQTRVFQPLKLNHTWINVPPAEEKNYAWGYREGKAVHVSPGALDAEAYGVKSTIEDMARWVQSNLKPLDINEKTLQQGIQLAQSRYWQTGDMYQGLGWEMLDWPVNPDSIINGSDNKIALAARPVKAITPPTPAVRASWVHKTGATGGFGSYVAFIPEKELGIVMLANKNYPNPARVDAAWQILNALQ
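AmpC in 20 mM phosphate buffer pH 7.0 was preincubated 15 min at room temperature with compounds. Nitrocefin (800 uM stock) was then added and hydrolysis followed at 480 nm every 20 s for 4 min.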
AmpC det inh: inhibitors of E. coli AmpC beta-lactamase with detergent. purified AmpC, nitrocefin hydrolysis with detergent. Potency, µM (series often up to 28.7 µM), for inactives: at the highest dose activity change, negative = inhibition. hit rate 0.09% among 71,000; active = well fitted curve in the direction sought with a large enough effect; inconclusive = small, poorly fitted or top-dose-only effect; note: % is set by controls: 0 for no effect and ±100 for the full control effect
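E. coli AmpC (5.3 nM) in 20 mM phosphate pH 7.0 with 0.01% Triton X-100, preincubated 15 min RT with compound; nitrocefin (2 uL of 800 uM stock) hydrolysis followed by 480 nm absorbance every 20 s over 4 min.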
Prx2 Sm inh: inhibitors of Schistosoma mansoni peroxiredoxin 2; S. mansoni Prx2 activity coupled to TGR/GSH (TGR is thioredoxin glutathione reductase), NADPH fluorescence loss, qHTS; Potency, µM; hit rate 0.07% among 65,000; AID 448
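qHTS, coupled TGR/Prx2 format; 15 min compound preincubation at RT; reaction started with H2O2 (2.5 mM aliquot); kinetic NADPH fluorescence decrease, ex 365/em 450 nm.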
* hit, by the source's call; ? = inconclusive; nt = no result given; [ ] = another dose, or the depositor's remark. Rows were chosen to be rich in hits. Some 2.4% of all compounds tested hit in one or more screens of this group. Unless noted, calls come from the whole dose curve. Potency is the fitted concentration of half-maximal effect.

SMILES | LT uptake inh | AmpC nodet inh | AmpC det inh | Prx2 Sm inh
CCOC(=O)C1C(=O)NC(SCC(=O)Nc2nccs2)=C(C#N)C1c1ccccc1OCC (stereo not drawn) | -5.1% | ? | -0.1% | >57
CCN1CCN(C(=O)C2CC(c3ccc(F)cc3)=NO2)CC1 (stereo not drawn) | -7.1% | 3.98µM*[single pt active] | 13.4% | >57
CCCS(=O)(=O)N1CCN(Cc2ccccc2OCC)CC1 | 14.3% | 11.2% | -5.0% | >57
COc1ccc(C(=O)Nc2cccc(C)c2)cc1S(=O)(=O)N1CCOCC1 | 14.7% | 60.0% | -2.0% | >57
CCCC1(CCC)NC(=O)N(CC(=O)Nc2ccccc2OC)C1=O | 0.0% | -5.2% | -1.1% | >57
S=C(Nc1ccccc1)Nc1ccccc1C#Cc1ccccc1 | ? | 5.01µM* | -0.3% | >11.4
O=C(OCCN1C(=O)c2ccccc2C1=O)c1cnccn1 | 5.7% | -2.7% | 1.2% | >57
Cc1cccc2cc(C#N)c(SCC(=O)N3CC(=O)Nc4ccccc43)nc12 | -12.4% | 15.8µM*[single pt active] | -4.2% | >57
CN(C)c1ccc2c(c1)OC(N)=C(C#N)C2c1cccc(F)c1 (stereo not drawn) | 6.31µM* | 1.6% | -2.4% | nt
O=c1[nH]c2cc3c(cc2cc1C(c1nnnn1Cc1ccccc1)N1CCCc2ccccc21)OCO3 (stereo not drawn) | -9.6% | 3.16µM* | 7.6% | >57
CC1CCCC(C)N1C(=O)Cn1c(SCC(=O)NCc2ccc3c(c2)OCO3)nc2ccccc21 (stereo not drawn) | -5.3% | 52.6% | 13.0% | >57
CCCOc1ccc(C2/C(=C(\O)c3c(C)[nH]c(C(=O)OC)c3C)C(=O)C(=O)N2CCN(C)C)cc1 (stereo not drawn) | -4.2% | 0.1% | -3.5% | >57
CC1(C(=O)NC2CCCCC2)CCC(=O)N1Cc1cccnc1 (stereo not drawn) | 1.6% | 3.98µM*[single pt active] | 11.3% | >57
Cc1nc2ccc(S(=O)(=O)NC(CC(C)C)C(=O)O)cc2s1 (stereo not drawn) | -5.2% | 1.0% | 9.0% | >57
CCOC(=O)N1CCC(NC(=O)Cn2nc(-c3ccccc3)ccc2=O)CC1 | ? | 111.8% | -6.3% | >57
CC(C)C[C@@H](CC(=O)N[C@@H](CCCN)CC(=O)N[C@@H]1CCNC[C@H]1C(=O)N[C@H](CC(=O)N[C@@H](CCC(=O)O)CC(=O)O)CC(C)C)NC(=O)[C@@H]1CNCC[C@H]1N | 4.0% | 32.0% | -4.0% | >57
COc1ccc(CC(=O)Nc2cccc(-c3nnc(-c4ccc(C)cc4)o3)c2)cc1OC | 3.16µM* | 75.8% | -3.5% | >57
CCOC(=O)N1CCC(NC(=O)CCC(=O)N2CCOc3ccc(C)cc32)CC1 | -1.3% | 51.3% | 1.4% | >57
C(=NC1CCCCC1)=NC1CCCCC1 | 3.98µM* | -12.3% | 12.5% | nt
Cc1nn(Cc2ccc(Cl)c(Cl)c2)c(C)c1NC(=O)c1noc2c1CCCCC2 | -4.0% | 63.4% | -3.8% | >57
O=C(O)COc1ccc(C(=O)Cc2ccc3c(c2)OCCCO3)c(O)c1 | -6.9% | -11.2% | -0.5% | >57
O=c1[nH]c2cc3c(cc2cc1C(c1nnnn1C1CCCC1)N1CCCc2ccccc21)OCCO3 (stereo not drawn) | 7.94µM* | -3.1% | -3.2% | >57
O=C(CSc1nnc(Cc2cc(=O)[nH]c(=O)[nH]2)n1-c1ccccc1)N1CCCC1 | 7.9% | -16.9% | -1.2% | >57
O=C(O)c1cc[c]([Hg][S]c2ncnc3nc[nH]c23)cc1 | -4.7%[8 µM] | -2.2%[5.75 µM] | -7.2%[5.75 µM] | 0.861*
COc1cccc(C(=O)Nc2cccc(-c3nnc(-c4ccccc4)o3)c2)c1 | 2µM* | 0.9% | 7.4% | nt
SMILES | LT uptake inh | AmpC nodet inh | AmpC det inh | Prx2 Sm inh
O=C(COc1ccc(Cl)cc1)NCc1nnc(SCC(=O)Nc2ccccc2)o1 | -3.3% | 29.9% | -4.1% | >57
CCN(CC)CCOc1c(Br)ccc2c1sc1nc3n(c(=O)c12)CCC3 | 7.94µM* | 24.3% | -1.6% | nt
COc1ccc(NC(=O)CN2CC(c3ccccc3)CC2=O)cc1OC (stereo not drawn) | 1.4% | 3.98µM*[single pt active] | 13.5% | >57
Brc1ccc(CSc2nnc(-c3cnccn3)n2Cc2ccco2)cc1 | 6.5% | 89.4% | 15.5% | >57
Cc1ccc(CSc2nnc(Cn3c(=O)sc4ccccc43)n2C)cc1 | -9.1% | 26.2% | 5.7% | >57
Cc1nc2ccc(S(=O)(=O)NC(C(=O)N3CCCC3)C(C)C)cc2s1 (stereo not drawn) | 0.1% | 3.98µM*[single pt active] | 10.3% | >57
Cc1cc(C)c(OCC(=O)Nc2ccccc2N2CCOCC2)c(C)c1 | ? | 22.0% | 0.2% | >57
COc1ccc(S(=O)(=O)Cc2ccc(C(=O)N3CCN(Cc4ccccc4)CC3)o2)cc1 | -11.5% | 108.6% | 12.1% | >57
Cc1nc2ccc(S(=O)(=O)NC(C(=O)N3CCC(C)CC3)C(C)C)cc2s1 (stereo not drawn) | -10.8% | 3.98µM*[single pt active] | 23.1% | >57
CCc1nccn1S(=O)(=O)c1ccc(C)c(C)c1 | -16.2% | -4.9% | 1.3% | >57
O=C1OC2(c3ccc(O)cc3Oc3cc(O)ccc32)c2c1c(-c1ccccc1)c(-c1ccccc1)c(-c1ccccc1)c2-c1ccccc1 | ? | 2.51µM* | -5.3%[5.75 µM] | >57
N[C@@H](Cc1cc(O)c(O)cc1O)C(=O)O | -8.7% | 5.01µM* | -25.7% | >57
Cc1cccc(-c2nc(CS(=O)CC(=O)NCC3CCCO3)c(C)o2)c1 (stereo not drawn) | -5.1% | 3.98µM*[single pt active] | 10.6% | >57
N#Cc1cccc(-c2nc(NCc3cccnc3)c3ccccc3n2)c1 | ? | 0.631µM* | 10µM* | >57
N#CC1=C(N)Oc2cc(O)ccc2C1c1cccs1 (stereo not drawn) | -25.5% | -24.1% | 17.3% | nt
COC(=O)c1ccc2c(=O)n(Cc3ccco3)c(SCC(=O)Nc3ccc(C)c(Cl)c3)nc2c1 | -4.0% | 12.6µM* | -2.0% | >57
O=C(CSc1nnc(CNc2ccc(Cl)cc2)o1)Nc1nc2ccccc2s1 | -4.0% | 3.98µM*[single pt active] | 0.1% | >57
Cl.Cl.Cl.Cl.Cl.Cl.N.N.N.N.NNNNN.NNNNN.O.O.[Ru].[Ru].[Ru] | -5.6% | 5.01µM* | -6.8% | >57
COc1ccc(C)cc1C(=O)CCC(=O)Nc1ccccc1N1CCOCC1 | 15.8µM* | 53.9% | -2.8% | >57
CN1CCN(c2nc(NCCOC34CC5CC(CC(C5)C3)C4)nc(OCC(F)(F)F)n2)CC1 | ? | 130.2% | 0.4% | >57
Nc1nc2n(n1)C(c1ccco1)CC(c1ccccc1)N2 (stereo not drawn) | -1.2% | -16.0% | -1.7% | >57
CC1CCN(C(=O)CSc2nnc(Cc3cc(=O)[nH]c(=O)[nH]3)n2-c2ccc(Cl)cc2)CC1 | -2.4% | 3.98µM*[single pt active] | 7.6% | >57
CCOC(=O)N1CCN(C(=O)CS(=O)Cc2nc(-c3ccc(C)cc3)oc2C)CC1 (stereo not drawn) | -15.8% | 108.6% | 12.3% | >57
CC1CCC(C(C)C)C(OC(=O)COC(=O)c2ccc(=O)[nH]c2)C1 (stereo not drawn) | 12.6µM* | 54.0% | -7.8% | >57
COc1ccc(-n2c(Cc3cc(=O)[nH]c(=O)[nH]3)nnc2SCC(=O)N2CCCC2)cc1 | -4.8% | 3.98µM*[single pt active] | 14.4% | >57
Cc1cccc2cc(C#N)c(SCC(=O)N3CCC(C)CC3)nc12 | -2.4% | 29.2% | -4.4% | >57

High-throughput results (PubChem BioAssay)
